# Test results as given in PubChem BioAssay (EPA / NIEHS).
# Active and inactive are the calls of the source. How the source made its calls: active means hit-call score of the fitted dose curve at least 0.9, where 1 is the maximum; inactive means score below 0.9.
# Read-out: Interleukin 17A (IL17A), IL17A (gene 3605)
# Experiment: BSK_BT_xIL17A: BioMAP Diversity Plus: BT Assay for Interleukin 17A (IL17A) Biomarker Activity (AID 2284229)
# Conditions: primary human B cells with PBMC
# Method: BSK_BT is a cell-based, multiplexed-readout assay that uses B cell and peripheral blood mononuclear cells, a human vascular primary cell co-culture, with measurements taken at 24 hours after chemical dosing in a microplate: 96-well plate.BSK_BT_xIL17A is an assay component measured in the BSK_BT assay. It measures secreted IL-17A related to regulation of gene expression using LumineX xMAP technology.Data from the assay component BSK_BT_xIL17A was analyzed at the endpoint, BSK_BT_xIL17A, in the positive analysis fitting direction relative to DMSO as the negative control and baseline of activity. Using a type of cytokine quantitation reporter, gain or loss-of-signal activity can be used to understand protein changes. To generalize the intended target to other relatable targets, this assay endpoint is annotated to the 'cytokine' intended target family, where the subfamily is 'interleukins'.
# The levels of cell surface (or secreted, indicated by the prefix "s") biomarker endpoints were measured by ELISA. Overt cytotoxicity to cells in confluent adherent cultures (all systems other than the BT system) was assessed by measuring total protein levels using sulforhodamine B (SRB) staining in parallel cultures at the time of biomarker measurements, indicated as SRB endpoints. For proliferation assays for adherent cell types, individual cell types are cultured at sub-confluence and relative cell numbers quantified by SRB staining at time points optimized for each system (48 h: 3C and CASM3C systems; 72 h: BT and HDF3CGF systems; 96 h: SAg system). SRB was performed by staining cells with 0.1% SRB after fixation with 10% TCA and reading wells at 560 nm.Viability and proliferation of PBMC (T cells) was quantified by Alamar Blue reduction for the SAg and BT systems. For PBMC viability (referred to as PBMC Cytotoxicity within the assay endpoint names), cells were plated (75,000/well in a 96-well plate) and then chemical samples added for 1 h before addition of activators, SEB and TSST-1 (20 ng/mL final concentration each). Cells were incubated for 90 h. Then, Alamar Blue (20 uL/well) (Invitrogen, Cat DAL1100) was added for 6 h, and the plates were read with a fluorescence microplate reader at 546/580 nm (excitation/emission). For PBMC proliferation, cells were plated and activated as above but incubated for only 16 h prior to addition of Alamar Blue. Plates were read after 6 h.
SMILES,outcome,AC50
CC(C)c1ccc(C(C)C)cc1,inactive,
Nc1cc([N+](=O)[O-])ccc1Cl,inactive,
C=C[Si](OCC)(OCC)OCC,inactive,
CN(CCOc1ccc(CC2SC(=O)NC2=O)cc1)c1ccccn1 (stereo not drawn),inactive,
O=P(c1ccccc1)(c1ccccc1)c1ccccc1,inactive,
C=C(C)C(=O)O[C@H]1C[C@@H]2CC[C@@]1(C)C2(C)C,inactive,
CC(C)(COC(=O)c1ccccc1)COC(=O)c1ccccc1,inactive,
c1ccc2c(c1)c1cccc3ccc4cccc2c4c31,inactive,
O=C=NC1CCC(CC2CCC(N=C=O)CC2)CC1 (stereo not drawn),inactive,
CC(=O)/C=C/C1=C(C)CCCC1(C)C,inactive,
CC(=O)O[C@]1(C(C)=O)CC[C@H]2[C@@H]3C[C@H](C)C4=CC(=O)CC[C@]4(C)[C@H]3CC[C@@]21C,inactive,
c1ccc2sc(SN(C3CCCCC3)C3CCCCC3)nc2c1,inactive,
CC(C)Oc1ccccc1O,inactive,
CCCCC(CC)COC(=O)/C=C\C(=O)OCC(CC)CCCC (stereo not drawn),inactive,
CC1CCC(C(C)CS)CC1S (stereo not drawn),inactive,
Cc1ccc2n[nH]nc2c1,inactive,
CC(=O)Nc1ccccc1O,inactive,
Cc1ccc(O)c(C(C)(C)C)c1,inactive,
O=C1CCCCCCCCCCCCCCO1,,25.2 µM (active)

SMILES,outcome,AC50
CCCCC(CC)COCCC#N (stereo not drawn),inactive,
CNC[C@H](O)c1cccc(O)c1,inactive,
CCCCCCCCCC=O,inactive,
O=C1OC2(c3cc(Br)c(O)c(Br)c3Oc3c2cc(Br)c(O)c3Br)c2c(Cl)c(Cl)c(Cl)c(Cl)c21,,9.94 µM (active)
CCCCCCCCCCCCCCCCCC(=O)OCC(CC)CCCC (stereo not drawn),inactive,
CCc1c(C)cc(N)c(CC)c1N,inactive,
C#C[C@]1(O)CC[C@H]2[C@@H]3CCC4=Cc5oncc5C[C@]4(C)[C@H]3CC[C@@]21C,,24.4 µM (active)
O=C(O)C[C@H](O)C[C@H](O)/C=C/c1c(C2CC2)nc2ccccc2c1-c1ccc(F)cc1,,2.42 µM (active)
COC(=O)c1ccc(C)cc1,inactive,
Cc1ccc(Nc2ccc(O)c3c2C(=O)c2ccccc2C3=O)cc1,inactive,
O=[N+]([O-])c1cc(C(F)(F)F)ccc1Cl,inactive,
BrC1CCC(Br)C(Br)CCC(Br)C(Br)CCC1Br (stereo not drawn),,17.4 µM (active)
CCCCC/C=C/C=C/C=O,,20 µM (active)
O=C(O)c1cn(C2CC2)c2cc(N3CCNCC3)c(F)cc2c1=O,inactive,
O=C(O)c1cn(-c2ccc(F)cc2)c2cc(N3CCNCC3)c(F)cc2c1=O,inactive,
N#Cc1ccc(CC(=NNC(=O)Nc2ccc(OC(F)(F)F)cc2)c2cccc(C(F)(F)F)c2)cc1,inactive,
CCCCCCCCC=O,inactive,
CCn1c2ccccc2c2cc(N)ccc21,inactive,
CC1COc2ccccc2N1C(=O)C(Cl)Cl (stereo not drawn),inactive,
